Several values for one entry are separate records, joined by “and”; a condition that tells them apart may be missing. Equal entries are not always repeated. The campaign covered roughly 16,000 compounds. About 5,800 (36%) were called active. Not shown: some 23% with an inconclusive outcome. Calls come from the whole dose curve; as a rule, active = well fitted curve in the direction sought with a large enough effect; inconclusive = small, poorly fitted or top-dose-only effect, or effect the other way; inactive = no such curve, though single readings can be large or run the other way. This is one part of the list. Some structures have more than one record in an assay (separate samples or runs), and their calls can disagree.
biological target: Cytochrome P450 2C19 (Homo sapiens) (UniProt P33261); assay: Cytochrome panel assay with activity outcomes; conditions: recombinant CYP, pro-luciferin dealkylation, luminescence, p450-cyp2c19; series mostly up to 57.1 µM; activity, negative = inhibition: at the top concentration
% is set by controls: 0 for no effect and ±100 for the full control effect.

Cytochrome P450 2C19 (Homo sapiens), sequence (P33261 whole entry, looked up): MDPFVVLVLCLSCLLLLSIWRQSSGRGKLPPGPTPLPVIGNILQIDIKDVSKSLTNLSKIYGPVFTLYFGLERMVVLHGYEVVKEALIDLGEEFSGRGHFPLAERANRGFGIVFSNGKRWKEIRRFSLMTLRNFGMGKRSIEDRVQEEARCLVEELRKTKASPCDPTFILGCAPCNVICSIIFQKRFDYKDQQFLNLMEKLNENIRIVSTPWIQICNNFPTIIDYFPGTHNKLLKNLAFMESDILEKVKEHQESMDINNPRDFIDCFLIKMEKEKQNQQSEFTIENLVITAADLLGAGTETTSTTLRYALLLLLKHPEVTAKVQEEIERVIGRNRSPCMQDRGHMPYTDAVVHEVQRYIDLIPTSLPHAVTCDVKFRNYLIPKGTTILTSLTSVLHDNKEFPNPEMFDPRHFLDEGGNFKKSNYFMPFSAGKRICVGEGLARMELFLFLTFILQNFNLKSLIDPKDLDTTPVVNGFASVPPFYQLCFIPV

Compound	activity, negative = inhibition	AC50
CSc1ccc2c(c1)[C@H](N1CCN(C)CC1)Cc1ccccc1S2	–	inactive and 2.51 µM (active) and 7.94 µM (active)
COc1ccc(NC(=O)N2CC3(CCN(C(=O)c4ccc(OC)cc4)CC3)C2)cc1	5.03% (inactive)	–
N[C@H](C(=O)O)[C@@H](O)c1cnc[nH]1	-17.9% [at 11.4 µM] (inactive)	–
C/C(CCC(=O)OC[C@@H]1O[C@H](C#Cc2ccccc2)C=C[C@@H]1Oc1ccc(C)cc1)=N/O[C@@H](C)c1cn([C@H](CO)Cc2ccccc2)nn1	–	3.98 µM (active)
O=C(COc1ccccc1Cl)Nc1cc(Cl)ccc1Oc1ccccc1	–	1 µM (active)
Cc1nnc(SCC(=O)NCC2CCCCC2)n(N)c1=O	14.4% (inactive)	–
c1ccc(CNc2ncncc2-c2ccoc2)cc1	–	10 µM (active)
CS(=O)(=O)N1CCN(c2c(Cl)cccc2[N+](=O)[O-])CC1	–	14.1 µM (active)
Cc1cc(C)c(NC(=O)CS(=O)CC(=O)NCCCc2ccccc2)c(C)c1 (stereo unspecified)	-9.86% (inactive)	–
COc1ccc(-n2cnc3sc(-c4ccccc4)cc3c2=O)cc1	–	14.1 µM (active)
Nc1[nH]n2c(=O)c3c(nc2c1N=Nc1ccccc1)CCCC3	-28.5% (inactive)	–
Cc1n[nH]c(=O)n1-c1cccc(C(F)(F)F)c1	-22% (inactive)	–
Cc1cc2ccccc2n1CCNC(=O)C1CCCC1	–	1.26 µM (active)
CNc1nc(-c2cccc(NS(C)(=O)=O)c2)nc2ccccc12	-23.8% (inactive)	–
COc1cccc(Nc2ncc3nc(CCc4ccccc4)c(=O)n(Cc4cccs4)c3n2)c1	-7.96% (inactive)	–
N#CCCn1c(=O)c(-c2ccccc2)nc2cnc(Nc3ccccc3)nc21	-8.35% (inactive)	–
CC(C)C(=O)C(C)(C)CCc1ccccn1	-41.1% [at 11.4 µM] (inactive)	–
COc1ccccc1CCn1c(=O)c(-c2ccccc2)nc2cncnc21	–	0.631 µM (active)
Cn1cc(C(=O)c2ccc(Cl)cc2Cl)cc1C(=O)O	-2.68% (inactive)	–
Cc1ccc(NCCC(=O)c2ccc(Cl)cc2)cc1	–	1.41 µM (active)
COCCCNC(=O)c1c(N)n(/N=C/c2ccccn2)c2nc3ccccc3nc12	–	10 µM (active)

Compound	activity, negative = inhibition	AC50
CC(C)Cn1cnc2c(Sc3c([N+](=O)[O-])ncn3C)nc(N)nc21	17.8% [at 11.4 µM] (inactive)	–
COc1ccc(C(=O)N2CCC3(CC2)CCN(c2ncccn2)CC3)cc1	-25.9% (inactive)	–
O=C(c1cnccn1)N1CCC2(CC1)CN(c1ccncc1)C2	-38% (inactive)	–
CN1CCCCC1=NCCCn1cnc2c1c(=O)n(C)c(=O)n2C	16.6% (inactive)	–
COc1ccc2nc(C)cc(SCC(=O)Nc3c(C)cc(C)cc3C)c2c1	–	2.51 µM (active)
Clc1cccc(C=NC=Nc2cccc(Cl)c2)c1	–	10 µM (active)
O=C1C2[C@@H](c3ccccc3)N[C@@H](c3ccccc3)C1[C@H](c1ccccc1)N[C@H]2c1ccccc1	-2.21% [at 11.4 µM] (inactive)	–
Cc1ccccc1CNc1ncnc2c1ncn2[C@@H]1O[C@@H](CO)[C@H](O)[C@@H]1O	-20.9% (inactive)	–
O=c1sc2ccccc2n1CCCOc1ccccc1	–	1.12 µM (active)
CC1(C)OC(=O)C(=CNCC(O)c2ccccc2)C(=O)O1 (stereo unspecified)	–	11.2 µM (active)
c1ccc(Nc2ncnc3ccc(-c4ccc5c(c4)OCO5)cc23)cc1	-41.2% (inactive)	–
CCCC[C@@H]1C[C@H]1C(NC(=O)c1ccco1)c1ccc(C(=O)OC)cc1 (stereo partly specified)	–	1 µM (active)
CCO/C(C)=N/n1c2nc3ccccc3nc2c2c(=O)n(CC(C)C)c(C)nc21	-24.5% (inactive)	–
Clc1ccc(-c2nnc(-c3ccco3)o2)cc1	–	20 µM (active)
CN(CCO)Cc1ncccc1O	42.9% [at 11.4 µM] (inactive)	–
CN(C)c1ccc(-c2cc(Nc3ccc(F)cc3)ncn2)cc1	–	2 µM (active)
COc1cccc(Nc2ncc3ncc(=O)n(CCC#N)c3n2)c1	-23.9% (inactive)	–
Cc1ccc2c(CC(=O)OCc3cc(=O)n4c(n3)sc3ccccc34)coc2c1	–	7.08 µM (active)
Fc1ccc(C(OCCCc2cnc[nH]2)c2ccc(F)cc2)cc1	–	0.00398 µM (active)
COC(=O)N1CCC[C@@]2(CCN(C(=O)Nc3cccc(F)c3)C2)C1	-41.5% (inactive)	–
CC1CC2=C(NC(=S)NC2c2ccc(F)cc2)/C(=C/c2ccc(F)cc2)C1 (stereo unspecified)	–	3.55 µM (active)

Compound	activity, negative = inhibition	AC50
Cc1cc(=Nc2ccc3c(c2)c(N)cc(C)[n+]3C)nc(N)n1C	35.5% [at 11.4 µM] (inactive)	–
Cc1cc(C(C#N)c2cccc(Cl)c2)n2ncnc2n1 (stereo unspecified)	–	28.2 µM (active)
CN(C)c1ncc2nc(-c3cc(F)cc(F)c3)c(=O)n(CCC#N)c2n1	13.1% (inactive)	–
Cc1nnc(C)n1/N=C/c1ccc(-c2ccccc2)cc1	-11.6% (inactive)	–
CCCCOc1ccc(CN2CCC(O)CC2)cc1	6.74% (inactive)	–
CCCc1c(OCCCOc2ccc(OCC(=O)O)cc2)ccc(CC=O)c1O	14% (inactive)	–
FC(F)(F)c1ccccc1-c1cncnc1Nc1ccccc1	–	7.94 µM (active)
Cc1oc(C(C)(C)C)cc1C(=O)Nc1cccc(/C=C/C(=O)O)c1	-12.3% (inactive)	–
CC(C)[C@H](Sc1nc(N)nc2nc[nH]c12)C(=O)O	22.9% [at 11.4 µM] (inactive)	–
O=C(CC(=O)c1ccncc1)c1ccccc1	–	0.398 µM (active)
O=C(Cc1ccc(Br)cc1)OCC(=O)c1ccc2c(c1)OCCO2	–	15.8 µM (active)
CC(C)(C)NC(=O)Cn1cnc([N+](=O)[O-])n1	-15.5% (inactive)	–
COc1ccc(NC(=O)Cn2cccc2)c(OC)c1	–	2.24 µM (active)
Cc1cccc(C)c1NC(=O)C(c1ccc(Cl)cc1Cl)N1CCCCC1 (stereo unspecified)	–	15.8 µM (active)
Cc1ccc(C)c(Cn2c(C(=O)OC(C)C)cc3c2ccn3C)c1	–	1.78 µM (active)
O=C(/C=C/c1cccnc1)c1ccc(NC(=O)c2cccc(Br)c2)cc1	–	2.51 µM (active)
O=C(c1cnccn1)N1CCC2(CC1)CCN(C(c1ccccc1)c1ccccc1)CC2	-17.6% (inactive)	–
CC(=O)c1ccc(S(=O)(=O)NC(=O)NC2CCCCC2)cc1	-9.92% [at 25.6 µM] (inactive)	–
O=C(NC1CCCCC1)C1CC=CCC1C(=O)OCC(Cl)=C(Cl)Cl (stereo unspecified)	–	10 µM (active)

From PubChem BioAssay AID1851 (National Center for Advancing Translational Sciences (NCATS), 2009)
